# Test results from the supplement of paper PMC10646978.
# ± gives the standard deviation.
# Experiments:
# Conditions in all cases: modulator concentration 10 µM
# [1] = system: RAW-Dual (murine macrophage reporter line); test: NF-kB reporter (SEAP) activity fold change vs agonist alone; higher = enhanced NF-kB activity
# Method in brief: (§1)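 RAW-Dual murine macrophage reporter cells were plated at 50 000 per well in 384-well plates, pin-transferred compound to 10 μM final, and pre-incubated for 1 hour at 37 °C before a PRR agonist was added and the cells incubated overnight. NF-κB activity was read from supernatant SEAP with QUANTI-Blue at 620 nm absorbance, and IRF activity from Lucia luciferase with QUANTI-Luc by luminescence. Each signal was expressed as fold change by dividing by the mean agonist-only control on the same plate. Two replicate plates were averaged, with errors obtained by propagation.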
# [2] = system: RAW-Dual (murine macrophage reporter line); test: IRF reporter (Lucia luciferase) activity fold change vs agonist alone; higher = enhanced IRF activity
# Method in brief: as §1
# [3] = system: RAW-Dual (murine macrophage reporter line); test: viability score (confluency relative to resting cells, overnight) (fraction); higher = more viable, active = viable (0.7 or more)
# Method in brief: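 A compound met the cutoff when both of two confluency masks exceeded 70% of resting cells. Those masks were made with IncuCyte software from IncuCyte images of RAW-Dual macrophages treated overnight at 10 μM final. This is the basis of the viability score, which is confluency relative to resting cells.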
# [4] = agonist: CpG ODN 1826 0.5 ug/mL
Structure (SMILES),"NF-kB reporter [1, 4]",NF-kB reporter ([1]; agonist: LPS 0.1 ug/mL),NF-kB reporter ([1]; agonist: MPLA […]),IRF reporter ([2]; agonist: 3'3'-cGAMP 10 ug/mL),IRF reporter ([2]; agonist: LPS 0.1 ug/mL),IRF reporter ([2]; agonist: MPLA […]),viability score [3]
COc1ccccc1-n1ncc2c(C)nnc(SCC(=O)NCc3ccccc3Cl)c21,0.739 ± 0.33,0.987 ± 0.077,0.761 ± 0.19,0.781 ± 0.13,0.882 ± 0.15,0.781 ± 0.15,0.944 (active)
CC(C)(C)C(O)/C=C/c1ccc2c(c1)OCO2 (stereo not given),1.19 ± 0.066,1.26 ± 0.11,1.03 ± 0.055,0.45 ± 0.029,0.877 ± 0.16,1.01 ± 0.17,0.819 (active)
CCS(=O)(=O)N1CCC2(CC1)NC(=O)N(CCOc1ccccc1)C2=O,0.871 ± 0.041,1.05 ± 0.11,1.09 ± 0.078,0.996 ± 0.047,1.43 ± 0.25,1.58 ± 0.61,0.989 (active)
CCOC(=O)c1ccc(N2C(=O)CC(N3CCN(c4ccc([N+](=O)[O-])cc4)CC3)C2=O)cc1 (stereo not given),0.813 ± 0.072,1.08 ± 0.066,0.928 ± 0.071,1.06 ± 0.039,1.64 ± 0.13,1.47 ± 0.13,0.997 (active)
C#CCN[C@@H]1CCc2ccccc21.CS(=O)(=O)O,0.992 ± 0.1,1.03 ± 0.12,1.03 ± 0.031,0.933 ± 0.087,0.913 ± 0.03,0.849 ± 0.1,0.996 (active)
COc1ccnc(CS(=O)c2nc3ccc(OC(F)F)cc3[nH]2)c1OC (stereo not given),1.18 ± 0.16,0.901 ± 0.1,0.879 ± 0.053,0.901 ± 0.056,1.07 ± 0.11,1.15 ± 0.15,0.999 (active)
O=S1(=O)N=C(SCc2ccccc2)Nc2ccc(Cl)cc21,0.76 ± 0.059,0.913 ± 0.067,1.16 ± 0.11,0.718 ± 0.074,1.08 ± 0.12,1.11 ± 0.3,1.02 (active)
O=C(OC(=Cc1nccn1Cc1ccc(Cl)cc1)c1ccccc1)c1ccccc1,0.323 ± 0.021,0.481 ± 0.05,0.394 ± 0.026,0.37 ± 0.015,1.36 ± 0.12,1.51 ± 0.13,0.973 (active)
COc1ccc2c(c1)c(=O)oc1cc(OCc3cccc(C(F)(F)F)c3)ccc12,1.03 ± 0.076,1.01 ± 0.1,1.04 ± 0.027,0.998 ± 0.047,0.97 ± 0.046,1.11 ± 0.11,0.995 (active)
CCOC(=O)C1=C(C)NC(C)=C(C(=O)OCC)C1c1ccco1,1.03 ± 0.09,1.01 ± 0.066,1.14 ± 0.087,0.82 ± 0.16,0.999 ± 0.12,0.888 ± 0.28,0.996 (active)
COc1cc(Br)c(C=C(C#N)c2nn(-c3ccccc3)c(N)c2C#N)cc1OC,1.25 ± 0.1,1.09 ± 0.08,1.07 ± 0.1,0.936 ± 0.025,1.25 ± 0.24,1.18 ± 0.25,1.01 (active)
C1=C(c2ccccc2)Nc2nnnn2C1c1ccccc1 (stereo not given),0.951 ± 0.076,0.945 ± 0.077,0.996 ± 0.097,0.949 ± 0.087,1.34 ± 0.28,1.46 ± 0.36,1.01 (active)
CCCCCOC(=O)COc1ccc(S(=O)(=O)c2ccc(OCC(=O)OCCCCC)cc2)cc1,0.959 ± 0.079,0.964 ± 0.094,1.12 ± 0.14,1.02 ± 0.032,1.33 ± 0.21,1.61 ± 0.25,1.03 (active)
CCN(CC)c1ccc2cc(-c3nnc(NCc4ccc(F)cc4)s3)c(=O)oc2c1,1.08 ± 0.085,0.955 ± 0.059,0.906 ± 0.055,0.941 ± 0.035,1.08 ± 0.13,0.981 ± 0.085,1.01 (active)
O=C(O)CCn1c2c(c3ccccc31)C[C@H](NS(=O)(=O)c1ccc(F)cc1)CC2,1.13 ± 0.27,0.94 ± 0.061,0.947 ± 0.06,0.879 ± 0.072,1.2 ± 0.29,1.1 ± 0.12,1 (active)
CNC(=O)c1ccccc1Sc1ccc2c(/C=C/c3ccccn3)n[nH]c2c1,0.626 ± 0.11,0.729 ± 0.25,0.813 ± 0.061,0.0229 ± 0.0024,0.485 ± 0.12,0.259 ± 0.048,0.897 (active)
CCS(=O)(=O)c1ccc(-c2ccc(NC(=O)c3cccc(OC)c3OC)cc2)nn1,0.914 ± 0.059,0.977 ± 0.1,1.01 ± 0.1,1.05 ± 0.053,1.2 ± 0.26,1.36 ± 0.4,0.955 (active)
Cn1c(=O)c2c(ncn2CC2OCCO2)n(C)c1=O,0.89 ± 0.12,0.921 ± 0.067,0.99 ± 0.057,0.919 ± 0.084,0.904 ± 0.11,0.845 ± 0.17,1 (active)
COc1ccccc1-c1cc(-c2ccccc2)nc(SCC(=O)c2cc3ccccc3oc2=O)c1C#N,0.981 ± 0.058,1.02 ± 0.066,0.966 ± 0.061,0.879 ± 0.034,1.45 ± 0.16,1.07 ± 0.1,1 (active)
CC(=O)Nc1cc2nc3ccccc3nc2cc1NC(C)=O,0.964 ± 0.11,1.05 ± 0.11,0.955 ± 0.041,1.09 ± 0.28,1.05 ± 0.092,0.988 ± 0.3,1 (active)
Cc1nc2ccc(Cl)cn2c(=O)c1NC(=O)c1c(F)cccc1Cl,0.78 ± 0.034,1.05 ± 0.11,0.96 ± 0.083,1.05 ± 0.049,1.09 ± 0.25,1.2 ± 0.41,0.965 (active)
CCOC(=O)N1CCN(C(=O)CSc2nnc(-c3cccc(Cl)c3)o2)CC1,0.846 ± 0.18,0.96 ± 0.065,0.974 ± 0.057,0.769 ± 0.03,1.29 ± 0.1,1.04 ± 0.11,0.95 (active)
COc1cc2c(cc1OC)C1C(=O)c3ccc4c(c3OC1CO2)CCC(C)(C)O4 (stereo not given),0.91 ± 0.073,1.02 ± 0.075,1.67 ± 0.16,0.824 ± 0.026,1.52 ± 0.24,1.75 ± 0.36,1.02 (active)
COc1ccc(C2NN(Cc3ccccc3)C3C(=O)N(C)C(=O)C23)cc1 (stereo not given),0.902 ± 0.058,0.945 ± 0.088,1.13 ± 0.086,1.26 ± 0.068,1.33 ± 0.29,1.46 ± 0.5,0.955 (active)
Cc1oncc1C(=O)NCCn1nc(C(F)(F)F)cc1C1CC1,1.06 ± 0.096,1.05 ± 0.081,0.991 ± 0.067,0.972 ± 0.039,0.978 ± 0.087,0.935 ± 0.21,1 (active)
